Source: the supplement of paper PMC10849652
Targets with a hit are over-represented here; the source holds about 8,800 in all. About 0.5% of all pairs of compound and target were hits. Unmarked numbers belong to inactive results.

Columns and labels:
Experiment in all cases: log2 fold change, soluble protein after heating vs DMSO (PISA); higher = thermal stabilisation; K562 lysate, 10 uM; active = over 0.2 and 3.5 SD of the protein, either way, in both replicates (recomputed)
alvocidib = compound: CN1CC[C@H](c2c(O)cc(O)c3c(=O)cc(-c4ccccc4Cl)oc23)[C@H](O)C1 [alvocidib]
How it was run: (§1)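 Following dounce homogenisation of K562 pellets in PBS pH 7.4 with 1 mM MgCl2, crude extract at 1 mg/mL protein was incubated for 30 min with 10 μM compound. Aliquots were then heated for 3 min over 48°C-58°C and pooled, NP-40 was added to 0.5% at 4°C, and soluble protein was recovered as the supernatant at 21,000xg for 90 min. Channel-sum-equalised TMTpro 16plex LC-MS/MS quantified this protein. Each value, from duplicates, is a log-two fold change in thermal stability relative to solvent controls.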

Tubastatin A = compound: CN1CCc2c(c3ccccc3n2Cc2ccc(C(=O)NO)cc2)C1 [Tubastatin A]
How it was run: as §1

[1] = compound: CNC(=O)C1=CC=CC=C1NC2=NC(=NC=C2Cl)NC3=C(C=C(C=C3)N4CCOCC4)OC
How it was run: as §1

defactinib = compound: CNC(=O)c1ccc(Nc2ncc(C(F)(F)F)c(NCc3nccnc3N(C)S(C)(=O)=O)n2)cc1 [defactinib]
How it was run: as §1

[2] = compound: CNc1nc(-c2ccc3c(N)n[nH]c3c2)cc(N2C[C@@H](C(=O)NC3CCCCC3)CC[C@H]2C)n1
How it was run: as §1

encorafenib = compound: COC(=O)N[C@@H](C)CNc1nccc(-c2cn(C(C)C)nc2-c2cc(Cl)cc(NS(C)(=O)=O)c2F)n1 [encorafenib]
How it was run: as §1

[3] = compound: COC(=O)[C@H](CCSC)NC(=O)C1=C(C=C(C=C1)NC[C@H](CS)N)C2=CC=CC=C2
How it was run: as §1

alisertib = compound: COc1cc(Nc2ncc3c(n2)-c2ccc(Cl)cc2C(c2c(F)cccc2OC)=NC3)ccc1C(=O)O [alisertib]
How it was run: as §1

[4] = compound: COc1cc2nc(-c3cc(F)ccc3O)nc(N[C@@H]3CNC[C@H]3C(C)(C)O)c2cc1OC
How it was run: as §1

gefitinib = compound: COc1cc2ncnc(Nc3ccc(F)c(Cl)c3)c2cc1OCCCN1CCOCC1 [gefitinib]
How it was run: as §1

lapatinib = compound: CS(=O)(=O)CCNCc1ccc(-c2ccc3ncnc(Nc4ccc(OCc5cccc(F)c5)c(Cl)c4)c3c2)o1 [lapatinib]
How it was run: as §1

pictilisib = compound: CS(=O)(=O)N1CCN(Cc2cc3nc(-c4cccc5[nH]ncc45)nc(N4CCOCC4)c3s2)CC1 [pictilisib]
How it was run: as §1

crizotinib = compound: C[C@@H](Oc1cc(-c2cnn(C3CCNCC3)c2)cnc1N)c1c(Cl)ccc(F)c1Cl [crizotinib]
How it was run: as §1

[5] = compound: C[C@H](C1=CC=C(C=C1)C(=O)NC2=C3C=CNC3=NC=C2)N
How it was run: as §1

duvelisib = compound: C[C@H](Nc1ncnc2nc[nH]c12)c1cc2cccc(Cl)c2c(=O)n1-c1ccccc1 [duvelisib]
How it was run: as §1

gandotinib = compound: Cc1cc(Nc2cc(CN3CCOCC3)c3nc(C)c(Cc4ccc(Cl)cc4F)n3n2)n[nH]1 [gandotinib]
How it was run: as §1

tozasertib = compound: Cc1cc(Nc2cc(N3CCN(C)CC3)nc(Sc3ccc(NC(=O)C4CC4)cc3)n2)n[nH]1 [tozasertib]
How it was run: as §1

doramapimod = compound: Cc1ccc(-n2nc(C(C)(C)C)cc2NC(=O)Nc2ccc(OCCN3CCOCC3)c3ccccc23)cc1 [doramapimod]
How it was run: as §1

bafetinib = compound: Cc1ccc(NC(=O)c2ccc(CN3CC[C@H](N(C)C)C3)c(C(F)(F)F)c2)cc1Nc1nccc(-c2cncnc2)n1 [bafetinib]
How it was run: as §1

[6] = compound: Cc1cccc(CC(=O)N2CCc3c2ccc(-c2cn(C)c4ncnc(N)c24)c3F)n1
How it was run: as §1

UniProt Q9NY27, sequence (Q9NY27 whole entry, looked up): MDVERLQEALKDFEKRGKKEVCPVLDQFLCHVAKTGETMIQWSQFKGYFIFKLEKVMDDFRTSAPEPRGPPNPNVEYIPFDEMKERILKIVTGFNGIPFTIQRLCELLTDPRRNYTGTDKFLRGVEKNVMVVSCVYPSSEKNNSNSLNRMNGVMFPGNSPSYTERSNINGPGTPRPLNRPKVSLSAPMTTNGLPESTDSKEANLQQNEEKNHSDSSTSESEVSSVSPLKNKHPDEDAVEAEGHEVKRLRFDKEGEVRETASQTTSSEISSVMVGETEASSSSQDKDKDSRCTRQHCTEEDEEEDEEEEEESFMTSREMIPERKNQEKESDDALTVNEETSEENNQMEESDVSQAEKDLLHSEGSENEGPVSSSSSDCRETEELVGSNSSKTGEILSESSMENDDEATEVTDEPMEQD
UniProt Q9NVM4, sequence (Q9NVM4 whole entry, looked up): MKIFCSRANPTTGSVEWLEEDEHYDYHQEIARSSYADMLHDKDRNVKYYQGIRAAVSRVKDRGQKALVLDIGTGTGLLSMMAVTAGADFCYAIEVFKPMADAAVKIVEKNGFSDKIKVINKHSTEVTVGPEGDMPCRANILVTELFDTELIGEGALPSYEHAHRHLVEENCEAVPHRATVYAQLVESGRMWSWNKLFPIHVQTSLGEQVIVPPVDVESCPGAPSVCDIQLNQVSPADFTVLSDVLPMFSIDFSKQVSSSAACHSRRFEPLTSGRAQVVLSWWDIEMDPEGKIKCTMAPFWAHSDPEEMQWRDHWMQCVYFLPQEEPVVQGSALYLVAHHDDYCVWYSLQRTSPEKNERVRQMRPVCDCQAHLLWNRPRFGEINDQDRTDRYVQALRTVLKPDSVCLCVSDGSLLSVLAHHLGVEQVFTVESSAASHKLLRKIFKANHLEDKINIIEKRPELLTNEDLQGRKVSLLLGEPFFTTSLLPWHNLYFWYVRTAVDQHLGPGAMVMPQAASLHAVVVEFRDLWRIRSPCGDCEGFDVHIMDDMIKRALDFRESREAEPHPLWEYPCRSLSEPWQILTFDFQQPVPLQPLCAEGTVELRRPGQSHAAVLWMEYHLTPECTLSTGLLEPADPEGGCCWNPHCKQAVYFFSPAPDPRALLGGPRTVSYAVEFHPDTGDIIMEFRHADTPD
UniProt Q93096, sequence (Q93096 whole entry, looked up): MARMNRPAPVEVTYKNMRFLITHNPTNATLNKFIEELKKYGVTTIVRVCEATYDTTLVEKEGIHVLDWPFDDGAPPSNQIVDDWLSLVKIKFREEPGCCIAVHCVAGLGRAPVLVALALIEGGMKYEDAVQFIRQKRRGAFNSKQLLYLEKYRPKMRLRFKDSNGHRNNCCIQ
UniProt P49643, sequence (P49643 whole entry, looked up): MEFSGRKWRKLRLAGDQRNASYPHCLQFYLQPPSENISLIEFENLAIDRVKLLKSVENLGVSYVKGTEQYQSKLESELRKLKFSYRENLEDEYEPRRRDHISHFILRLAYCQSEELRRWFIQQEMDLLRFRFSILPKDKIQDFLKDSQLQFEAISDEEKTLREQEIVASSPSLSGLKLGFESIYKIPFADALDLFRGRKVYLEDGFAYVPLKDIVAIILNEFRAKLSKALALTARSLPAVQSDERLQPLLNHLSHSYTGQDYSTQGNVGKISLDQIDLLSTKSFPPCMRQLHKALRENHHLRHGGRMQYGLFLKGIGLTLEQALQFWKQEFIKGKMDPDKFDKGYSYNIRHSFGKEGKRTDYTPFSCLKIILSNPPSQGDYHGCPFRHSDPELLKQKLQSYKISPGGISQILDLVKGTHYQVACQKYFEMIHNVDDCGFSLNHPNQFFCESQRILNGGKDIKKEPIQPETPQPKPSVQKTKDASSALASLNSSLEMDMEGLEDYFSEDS
UniProt O43663, sequence (O43663 whole entry, looked up): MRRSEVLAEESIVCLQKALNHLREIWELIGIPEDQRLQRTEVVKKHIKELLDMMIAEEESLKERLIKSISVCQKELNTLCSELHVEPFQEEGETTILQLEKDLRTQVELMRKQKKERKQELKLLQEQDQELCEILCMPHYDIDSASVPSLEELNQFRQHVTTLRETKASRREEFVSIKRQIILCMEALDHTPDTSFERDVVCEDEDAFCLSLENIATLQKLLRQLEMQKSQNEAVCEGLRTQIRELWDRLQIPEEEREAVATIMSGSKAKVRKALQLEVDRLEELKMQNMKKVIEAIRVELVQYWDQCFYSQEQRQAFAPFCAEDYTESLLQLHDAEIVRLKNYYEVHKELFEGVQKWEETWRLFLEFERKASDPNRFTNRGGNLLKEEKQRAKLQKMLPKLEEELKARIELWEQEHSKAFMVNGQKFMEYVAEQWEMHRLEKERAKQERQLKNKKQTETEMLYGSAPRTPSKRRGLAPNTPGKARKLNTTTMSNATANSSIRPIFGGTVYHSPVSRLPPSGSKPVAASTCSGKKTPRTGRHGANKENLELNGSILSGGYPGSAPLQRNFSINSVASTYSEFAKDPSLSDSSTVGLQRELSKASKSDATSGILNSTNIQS
UniProt Q96C36, sequence (Q96C36 whole entry, looked up): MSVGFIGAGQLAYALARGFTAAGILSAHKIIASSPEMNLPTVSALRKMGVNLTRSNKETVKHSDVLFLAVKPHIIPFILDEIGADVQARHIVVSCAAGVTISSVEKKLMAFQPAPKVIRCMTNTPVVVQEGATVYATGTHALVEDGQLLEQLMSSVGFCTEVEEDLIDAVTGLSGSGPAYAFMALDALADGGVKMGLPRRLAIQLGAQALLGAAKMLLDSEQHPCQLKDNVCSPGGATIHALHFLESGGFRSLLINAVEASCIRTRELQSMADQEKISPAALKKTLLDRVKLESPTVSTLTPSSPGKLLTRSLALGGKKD
UniProt Q9HAU0, sequence (Q9HAU0 whole entry, looked up): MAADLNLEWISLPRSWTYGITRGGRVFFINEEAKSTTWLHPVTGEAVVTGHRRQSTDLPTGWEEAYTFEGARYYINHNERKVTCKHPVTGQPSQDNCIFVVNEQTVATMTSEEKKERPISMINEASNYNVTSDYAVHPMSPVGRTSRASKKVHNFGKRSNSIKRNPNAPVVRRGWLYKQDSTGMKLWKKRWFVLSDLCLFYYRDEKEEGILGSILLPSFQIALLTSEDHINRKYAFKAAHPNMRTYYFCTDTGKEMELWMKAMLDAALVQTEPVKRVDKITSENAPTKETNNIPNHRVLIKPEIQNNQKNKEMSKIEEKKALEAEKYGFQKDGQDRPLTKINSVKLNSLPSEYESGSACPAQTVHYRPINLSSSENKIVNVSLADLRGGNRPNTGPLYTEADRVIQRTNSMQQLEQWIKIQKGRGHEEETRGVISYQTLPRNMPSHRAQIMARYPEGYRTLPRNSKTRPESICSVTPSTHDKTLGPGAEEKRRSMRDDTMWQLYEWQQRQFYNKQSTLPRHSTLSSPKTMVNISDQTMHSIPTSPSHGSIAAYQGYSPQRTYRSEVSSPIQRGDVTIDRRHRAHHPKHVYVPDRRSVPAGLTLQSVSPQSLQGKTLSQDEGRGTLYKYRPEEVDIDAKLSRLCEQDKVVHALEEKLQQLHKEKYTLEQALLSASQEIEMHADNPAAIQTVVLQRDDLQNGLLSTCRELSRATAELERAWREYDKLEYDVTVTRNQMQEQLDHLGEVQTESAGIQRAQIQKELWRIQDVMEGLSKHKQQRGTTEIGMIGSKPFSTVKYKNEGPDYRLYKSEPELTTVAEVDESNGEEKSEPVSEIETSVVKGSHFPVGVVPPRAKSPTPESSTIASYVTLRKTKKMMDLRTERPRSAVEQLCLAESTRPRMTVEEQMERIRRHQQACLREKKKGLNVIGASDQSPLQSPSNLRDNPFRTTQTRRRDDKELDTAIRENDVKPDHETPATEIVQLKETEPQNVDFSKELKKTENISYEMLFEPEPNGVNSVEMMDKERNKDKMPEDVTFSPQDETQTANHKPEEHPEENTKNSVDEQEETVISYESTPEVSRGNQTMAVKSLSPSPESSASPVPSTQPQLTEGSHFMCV
UniProt Q9UHX1, sequence (Q9UHX1 whole entry, looked up): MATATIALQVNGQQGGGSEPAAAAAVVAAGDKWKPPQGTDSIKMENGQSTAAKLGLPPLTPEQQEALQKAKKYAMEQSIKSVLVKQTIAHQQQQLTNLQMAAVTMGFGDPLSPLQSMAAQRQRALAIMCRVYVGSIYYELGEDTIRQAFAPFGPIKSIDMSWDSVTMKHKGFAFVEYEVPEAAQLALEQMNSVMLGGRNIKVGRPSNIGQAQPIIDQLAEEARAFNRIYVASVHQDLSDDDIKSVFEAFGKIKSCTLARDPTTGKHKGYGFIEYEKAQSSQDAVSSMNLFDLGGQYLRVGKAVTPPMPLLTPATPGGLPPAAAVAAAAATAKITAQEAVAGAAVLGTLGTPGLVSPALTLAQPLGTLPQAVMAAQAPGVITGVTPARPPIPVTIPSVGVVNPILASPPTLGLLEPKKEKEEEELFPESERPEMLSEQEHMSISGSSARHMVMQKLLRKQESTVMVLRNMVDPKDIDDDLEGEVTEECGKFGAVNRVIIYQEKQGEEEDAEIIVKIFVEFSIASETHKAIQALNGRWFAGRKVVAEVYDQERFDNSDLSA
UniProt Q9NR22, sequence (Q9NR22 whole entry, looked up): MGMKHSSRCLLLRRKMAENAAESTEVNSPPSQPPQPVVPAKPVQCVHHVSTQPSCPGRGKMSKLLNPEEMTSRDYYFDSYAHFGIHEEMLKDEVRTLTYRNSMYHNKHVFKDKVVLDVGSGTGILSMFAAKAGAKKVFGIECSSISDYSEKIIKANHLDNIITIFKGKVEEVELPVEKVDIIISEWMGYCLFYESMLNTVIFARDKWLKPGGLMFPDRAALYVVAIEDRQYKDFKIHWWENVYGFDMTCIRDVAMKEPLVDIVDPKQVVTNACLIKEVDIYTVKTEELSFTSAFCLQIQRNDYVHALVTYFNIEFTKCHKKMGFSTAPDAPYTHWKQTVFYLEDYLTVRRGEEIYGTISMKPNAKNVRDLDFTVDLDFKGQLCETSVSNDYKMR

Target | log2 fold change (alvocidib) | log2 fold change (Tubastatin A) | log2 fold change [1] | log2 fold change (defactinib) | log2 fold change [2] | log2 fold change (encorafenib) | log2 fold change [3] | log2 fold change (alisertib) | log2 fold change [4] | log2 fold change (gefitinib) | log2 fold change (lapatinib) | log2 fold change (pictilisib) | log2 fold change (crizotinib) | log2 fold change [5] | log2 fold change (duvelisib) | log2 fold change (gandotinib) | log2 fold change (tozasertib) | log2 fold change (doramapimod) | log2 fold change (bafetinib) | log2 fold change [6]
PUS3 (UniProt Q9BZE2) | 0.094 | -0.181 | 0.035 | -0.089 | -0.117 | 0.06 | 0.04 | 0.01 | -0.021 | 0.041 | 0.008 | -0.085 | 0.013 | 0.148 | -0.03 | -0.234 | 0.019 | -0.087 | -0.005 | -0.185
PRMT7 (UniProt Q9NVM4) | 0.017 | -0.069 | 0.024 | -0.047 | 0.002 | 0.012 | 0.286 (active) | -0.015 | 0.007 | 0 | -0.006 | 0 | 0.025 | -0.014 | 0.035 | -0.045 | 0.039 | -0.025 | -0.01 | -0.008
PLEKHA5 isoform 6 (UniProt Q9HAU0) | -0.11 | -0.074 | 0.02 | 0.065 | 0.006 | -0.016 | 0.054 | 0.035 | -0.03 | -0.039 | 0.003 | -0.054 | 0.006 | -0.033 | -0.032 | 0.093 | 0.002 | -0.028 | -0.061 | 0.002
PTGES2 (UniProt Q9H7Z7) | 0.015 | -0.169 | 0.122 | -0.075 | 0.322 | -0.127 | 0.098 | -0.026 | -0.248 | 0.245 | 0.637 (active) | 0.153 | -0.052 | -0.013 | 0.029 | 0.236 | 0.329 | 0.341 | 0.176 | 0.009
PRMT8 (UniProt Q9NR22) | -0.11 | -0.019 | 0.001 | -0.103 | -0.005 | -0.002 | 0.004 | -0.01 | 0.016 | 0.034 | -0.011 | 0.004 | -0.037 | -0.256 (active) | 0.012 | 0.071 | 0.008 | -0.001 | -0.112 | 0.168
PTP4A1 (UniProt Q93096) | 0.05 | 0.033 | 0.023 | 0.033 | 0.023 | 0.006 | -0.006 | -0.056 | -0.015 | 0.049 | -0.002 | 0.008 | 0.09 | 0.133 | 0.023 | -0.031 | 0.001 | -0.009 | -0.042 | -0.055
PUF60 (UniProt Q9UHX1) | 0.003 | 0.019 | -0.02 | -0.012 | 0.008 | -0.013 | 0.019 | 0.005 | -0.009 | -0.022 | 0 | -0.037 | 0.036 | 0.092 | -0.01 | -0.05 | -0.017 | -0.012 | 0.012 | -0.058
PPP4R2 (UniProt Q9NY27) | 0.021 | 0.013 | 0.018 | 0.015 | 0.014 | 0.025 | -0.014 | -0.058 | -0.002 | -0.01 | 0.057 | -0.003 | 0.023 | 0.159 | 0.003 | -0.011 | -0.007 | -0.022 | 0.021 | -0.048
PPP3CA isoform 2 (UniProt Q08209) | 0.043 | 0.017 | 0.033 | 0.101 | 0.01 | 0.023 | 0 | 0.061 | -0.001 | 0.09 | -0.008 | 0.085 | 0.048 | 0.075 | 0.008 | -0.099 | -0.068 | -0.006 | -0.026 | -0.091
PRIM2 (UniProt P49643) | -0.008 | -0.138 | 0.033 | -0.01 | 0.009 | -0.002 | 0.035 | -0.017 | -0.009 | 0.01 | 0.045 | -0.025 | -0.017 | 0.007 | -0.002 | -0.056 | -0.04 | 0.028 | -0.1 | 0.004
PYCR2 (UniProt Q96C36) | -0.052 | 0.041 | 0.004 | 0.001 | 0.011 | -0.005 | -0.038 | 0.013 | -0.001 | -0.005 | -0.029 | -0.021 | 0.026 | 0.021 | -0.004 | 0.01 | 0.001 | -0.012 | 0.034 | -0.01
PRC1 (UniProt O43663) | 0.002 | -0.157 | 0.043 | -0.012 | 0.012 | 0.031 | 0.255 (active) | 0.045 | -0.032 | 0.049 | -0.014 | -0.007 | -0.109 | 0.023 | 0.059 | -0.003 | 0.017 | 0.004 | -0.079 | 0.025
PKP3 isoform 2 (UniProt Q9Y446) | -0.011 | -0.126 | 0.067 | 0.035 | 0.017 | 0.098 | 0.095 | 0.019 | 0.031 | -0.018 | -0.007 | -0.004 | 0.043 | -0.024 | -0.048 | 0.04 | -0.039 | 0.08 | -0.085 | 0.027
PGLS (UniProt O95336) | 0.177 | 0.09 | 0.061 | 0.231 | 0.016 | 0.017 | 0.019 | 0.03 | -0.087 | -0.163 | 0.068 | 0.011 | 0 | 0.206 | 0.033 | -0.084 | 0.008 | 0.004 | -0.031 | -0.14
PPME1 isoform 4 (UniProt Q9Y570) | 0.01 | 0.024 | 0.008 | 0.024 | 0.002 | -0.001 | -0.066 | 0.031 | 0.005 | 0.002 | -0.014 | 0.009 | 0.005 | -0.014 | 0.002 | -0.002 | 0.048 | 0.026 | 0.052 | -0.006
PDXK (UniProt O00764) | -0.031 | -0.005 | 0.027 | 0.047 | 0.06 | -0.032 | -0.012 | -0.038 | 0.016 | -0.022 | -0.026 | 0.014 | 0.004 | -0.134 | 0.041 | 0.109 | -0.014 | -0.072 | 0.046 | 0.083
